The text below walks through data of publication PMC12864922, “TDP-43 directly inhibits mRNA accumulation in neurites through modulation of mRNA stability”.

The full ranking holds about 9,900 sequences; the median of “r (bound/input frequency ratio)” is about 0.7, and the highest 2% start at about 6.5. The sample holds the highest values, similar sequences and a random draw of the others, so the mix is not that of the screen.

To fix the notation:
B1: ENSMUSG00000031028.589|Tub (ssRNA)
RNA: GGGAGUUCUACAGUCCGACGAUCGCUUCGAUAUCCGCAUGCUAUUUCUUUCAGUUUAUGGCCACCUGCCCAAAUUGACUUCCAGCUUACAAUCUUCUGUCAUUUCAAGAUCGUAAGAAGUACUGGGAUGGGUUUGAGUUUUCAGCACAGAGGCGAGUUGAUCUAGGAGCAUACAACUGUACUGAGCAGCUAGAGCAUUUGAGCAACCCAUGUAAUCUUUGUGUUUCCCUCCCUGUAAGAAGGCCUGUCAGAGCUUGCUGUAGGAGUUAGGGUAAAUGAAAGUUAGUCCUGGCUCUCAUCACCACUCUUGCGGUCGCACUAGUGUGGAAUUCUCGGGUGUCAAGG
B2: ENSMUSG00000004113.44|Cacna1b (ssRNA)
RNA: GGGAGUUCUACAGUCCGACGAUCGCUUCGAUAUCCGCAUGCUAUCCGCCGUGUACCCAAUGGCUAUCACUGCACUUUGGGACUCAGCACUGGCGUCCGGGCGCGGCACAGCUACCACCACCCCGAUCAGGACCACUGGUGCUAGCUGCACCACGACCACCCAUGUACCAGCUCCAUGGGUGAGGGUUCCAGUUGAUGAGUUUUAUCAUCCGCUCUGGGCUGUGGGGUCACAGCCCUGGGAGGAGGGCCCUCACAUCUCGGCCUCUGUGGUGGAGGCUCCUGCUUCCCUCCCUCCCUCCCUUUUCUCUUGCGGUCGCACUAGUGUGGAAUUCUCGGGUGUCAAGG
B3: ENSMUSG00000031028.188|Tub (ssRNA)
RNA: GGGAGUUCUACAGUCCGACGAUCGCUUCGAUAUCCGCAUGCUAUUAAUGGCAGAGUUGAGAACCUCAAAUUCUUUUGUUCCUACUGUUGCCCAGAAACUAGACUCUCUGACCUGCUAGGGUCUAUUCUGCAUGUCCUUUCUCUUCCCAGUUCCAGAGAUGAAACCCCUCCGAGUUAAUGUAUAAGGUUGGAAACCUUUCAGUAGGGAAUCAGGCAGUUCCCUGUUGAAAGUUGUCUGAGUUUUUGCACACCAUUCUGAUCUGAUGUGGCCUGUGCCUGGCUCCUCUAUGAGGACUUCGAGCUGCUCUUGCGGUCGCACUAGUGUGGAAUUCUCGGGUGUCAAGG
B4: ENSMUSG00000029028.242|Lrrc47 (ssRNA)
RNA: GGGAGUUCUACAGUCCGACGAUCGCUUCGAUAUCCGCAUGCUAGUCAGAACUAGUGAAGCUCCAGGCUCCUCGUGGCAGACCCUGGACAACGCUGGUAGCUGUUCUCCAUGAGACACGGCUGCUCACAGGUCCCUUUGAGUGGCUGUGGCAAGUACUCACCUACUAAGUGUUUAGGGUGGAGCUAUCCUGUGCUCACCCUGUCUCCCCCCAGUUCCUGCUGUUCCCUCCAGCCCAGCCCAGCCCAGGUGUGAGAUUCAUUGAGAUUUUUGAAACUGUUUUUACAGAUUCAAGCAGAACGCCUCCUCUUGCGGUCGCACUAGUGUGGAAUUCUCGGGUGUCAAGG
B5: ENSMUSG00000058297.76|Spock2 (ssRNA)
RNA: GGGAGUUCUACAGUCCGACGAUCGCUUCGAUAUCCGCAUGCUACUGAUCCUGCCCCUCAGCCCAACACCUGGAAUCCCUGCCCUGCCUAAUCAGCCCUACCCCAUCCUGCCUUUCUUCCUUCCUCUUCUGAGGCCAGGGAGAGGGAGGGAGGGCAGGCAGCUGAAAGCUGAGCGUCCUCCCCAAAUUGGGCUGAUUUGAUAUGAAAGCCCCACCACGGUCUUGUGGUGAUGAGGCAGGACCUGUACACACAGCAAGGCUUACUAUCCGUCUCCUGACAUCCGAAGAGCUCGUCGCAGGUGUGUCUCUUGCGGUCGCACUAGUGUGGAAUUCUCGGGUGUCAAGG
B6: ENSMUSG00000061578.198|Ksr2 (ssRNA)
RNA: GGGAGUUCUACAGUCCGACGAUCGCUUCGAUAUCCGCAUGCUAGGCACAGAGUGAAUGGGAAGGAGAGCCCUGAGGUCACUGGUCCACAUGCCCAAAGCCAUGCCCCCCAGUGAUCAGACCUGACACAAGAGGCAAAGCUGUCCCUAAGCAGAGAAUUAGCAGGGUUAGCCAGACAGCAAAAUCCAUGUAAACAUACAAAACCACCCCCCCUUUUUGAGUGGCCCUAUUGGAUGUACACACUAGGACCAAGCACGGGUCCAAAGCAGGAAGACUGAUUGACAGUAGUCACACUUCUAGAGAGACUCUUGCGGUCGCACUAGUGUGGAAUUCUCGGGUGUCAAGG
B7: ENSMUSG00000022095.7|Fam160b2|99:103 (ssRNA)
RNA: GGGAGUUCUACAGUCCGACGAUCGCUUCGAUAUCCGCAUGCUAGUCAAGUUUCCCCCACACGGUCCUUACCUGAACUUCUCUCCACCUCCAGAAGGGCAAGUCUGAGCCAGGAGCAUGACGGGUGGGGGAAGAUUCCUGCCACACAACUUCUGCCCACGGGCAGUCUCCUGCCUGGCCAUGCUGCCACUCUGUCCUCCAUGCCGGGGACUUCAGCUGCAGGACACCUCACCUGUUGACCCCACGAGCUGAGGUUUCAAGGAGGUGCUGGCUCCUAAGGCAGUGGUAUUCUUGGAGCCUUUUAGCUCUUGCGGUCGCACUAGUGUGGAAUUCUCGGGUGUCAAGG
B8: ENSMUSG00000004113.286|Cacna1b (ssRNA)
RNA: GGGAGUUCUACAGUCCGACGAUCGCUUCGAUAUCCGCAUGCUACUUUGCAAAGGGAAAACCCAUGCUCAGGAAGGUGUUCAGUGUGCACAGAUAGCUGGGAGGCCACGAGAGAAAGGUUGCACACAGACAGGCAGGCACUCCUUGGUGUGGUCUCUCUGUUUUGAAACUUCUGAUGACUUCUUGGUGGCUUGUUGUCUUCUACCCCAUGUUUCUCACAGGAUCUGUGUGUGUGUGUGUGUGUGUGUGUGUGUGUGUGUGUGUGUGUGUUAGCAUGUGUGUAUUAGCGUGUGUGAGUGUGUGAGCUCUUGCGGUCGCACUAGUGUGGAAUUCUCGGGUGUCAAGG
B9: ENSMUSG00000004113.285|Cacna1b (ssRNA)
RNA: GGGAGUUCUACAGUCCGACGAUCGCUUCGAUAUCCGCAUGCUAUGGCUGCUUUGCAAAGGGAAAACCCAUGCUCAGGAAGGUGUUCAGUGUGCACAGAUAGCUGGGAGGCCACGAGAGAAAGGUUGCACACAGACAGGCAGGCACUCCUUGGUGUGGUCUCUCUGUUUUGAAACUUCUGAUGACUUCUUGGUGGCUUGUUGUCUUCUACCCCAUGUUUCUCACAGGAUCUGUGUGUGUGUGUGUGUGUGUGUGUGUGUGUGUGUGUGUGUGUGUUAGCAUGUGUGUAUUAGCGUGUGUGAGUGCUCUUGCGGUCGCACUAGUGUGGAAUUCUCGGGUGUCAAGG
B10: ENSMUSG00000004113.288|Cacna1b (ssRNA)
RNA: GGGAGUUCUACAGUCCGACGAUCGCUUCGAUAUCCGCAUGCUAAAAACCCAUGCUCAGGAAGGUGUUCAGUGUGCACAGAUAGCUGGGAGGCCACGAGAGAAAGGUUGCACACAGACAGGCAGGCACUCCUUGGUGUGGUCUCUCUGUUUUGAAACUUCUGAUGACUUCUUGGUGGCUUGUUGUCUUCUACCCCAUGUUUCUCACAGGAUCUGUGUGUGUGUGUGUGUGUGUGUGUGUGUGUGUGUGUGUGUGUGUUAGCAUGUGUGUAUUAGCGUGUGUGAGUGUGUGAGCAUGCACGAGUCCUCUUGCGGUCGCACUAGUGUGGAAUUCUCGGGUGUCAAGG
B11: ENSMUSG00000004113.289|Cacna1b (ssRNA)
RNA: GGGAGUUCUACAGUCCGACGAUCGCUUCGAUAUCCGCAUGCUACAUGCUCAGGAAGGUGUUCAGUGUGCACAGAUAGCUGGGAGGCCACGAGAGAAAGGUUGCACACAGACAGGCAGGCACUCCUUGGUGUGGUCUCUCUGUUUUGAAACUUCUGAUGACUUCUUGGUGGCUUGUUGUCUUCUACCCCAUGUUUCUCACAGGAUCUGUGUGUGUGUGUGUGUGUGUGUGUGUGUGUGUGUGUGUGUGUGUUAGCAUGUGUGUAUUAGCGUGUGUGAGUGUGUGAGCAUGCACGAGUCAUAGGACUCUUGCGGUCGCACUAGUGUGGAAUUCUCGGGUGUCAAGG
B12: ENSMUSG00000004113.287|Cacna1b (ssRNA)
RNA: GGGAGUUCUACAGUCCGACGAUCGCUUCGAUAUCCGCAUGCUAAAAGGGAAAACCCAUGCUCAGGAAGGUGUUCAGUGUGCACAGAUAGCUGGGAGGCCACGAGAGAAAGGUUGCACACAGACAGGCAGGCACUCCUUGGUGUGGUCUCUCUGUUUUGAAACUUCUGAUGACUUCUUGGUGGCUUGUUGUCUUCUACCCCAUGUUUCUCACAGGAUCUGUGUGUGUGUGUGUGUGUGUGUGUGUGUGUGUGUGUGUGUGUGUUAGCAUGUGUGUAUUAGCGUGUGUGAGUGUGUGAGCAUGCACUCUUGCGGUCGCACUAGUGUGGAAUUCUCGGGUGUCAAGG
B13: ENSMUSG00000004113.284|Cacna1b (ssRNA)
RNA: GGGAGUUCUACAGUCCGACGAUCGCUUCGAUAUCCGCAUGCUAACCUCAUGGCUGCUUUGCAAAGGGAAAACCCAUGCUCAGGAAGGUGUUCAGUGUGCACAGAUAGCUGGGAGGCCACGAGAGAAAGGUUGCACACAGACAGGCAGGCACUCCUUGGUGUGGUCUCUCUGUUUUGAAACUUCUGAUGACUUCUUGGUGGCUUGUUGUCUUCUACCCCAUGUUUCUCACAGGAUCUGUGUGUGUGUGUGUGUGUGUGUGUGUGUGUGUGUGUGUGUGUGUUAGCAUGUGUGUAUUAGCGUGUGCUCUUGCGGUCGCACUAGUGUGGAAUUCUCGGGUGUCAAGG

Sequence of TDP-43 (Q13148 whole entry): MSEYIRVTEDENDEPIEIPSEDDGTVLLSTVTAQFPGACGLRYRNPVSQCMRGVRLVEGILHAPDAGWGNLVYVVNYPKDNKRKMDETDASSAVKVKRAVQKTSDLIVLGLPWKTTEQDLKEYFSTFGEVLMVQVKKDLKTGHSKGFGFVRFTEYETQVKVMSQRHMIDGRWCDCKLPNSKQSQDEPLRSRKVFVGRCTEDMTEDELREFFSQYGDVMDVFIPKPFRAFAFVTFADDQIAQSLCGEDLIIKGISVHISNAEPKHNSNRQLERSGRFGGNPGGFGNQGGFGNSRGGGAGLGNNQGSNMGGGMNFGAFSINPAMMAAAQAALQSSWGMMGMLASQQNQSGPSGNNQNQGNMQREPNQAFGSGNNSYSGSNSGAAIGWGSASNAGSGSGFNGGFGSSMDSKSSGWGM

The experiment has as its target TDP-43 (Homo sapiens, UniProt Q13148 1-414). The experiment can be described thus: RNA Bind-n-Seq with designed 260-mer pool; 25 mM Tris-HCl, 150 mM KCl, 3 mM MgCl2, BSA (printed 500 mg/mL), 20 units/mL SUPERase IN; pH not stated; 500 nM RNA pool, 1 h, 4 C; TDP-43 5, 50, 500 nM; high values mean tight binding. The note with it: protein: recombinant; tags: SBP (GST cleaved off with PreScission; pGEX-GST-SBP). In short, it runs like this:
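For each oligo, R gives binding as its mapped-read-normalized abundance after pulldown divided by its abundance in input. Bead-captured SBP-tagged TDP-43 (5, 50 or 500 nM) was incubated with 500 nM of an in vitro-transcribed 260-nt 3′ UTR oligo pool for 1 h at 4 °C in 25 mM Tris-HCl, 150 mM KCl, 3 mM MgCl2, BSA and SUPERase IN on streptavidin beads. Washed, biotin-eluted RNA was reverse transcribed, PCR-amplified and sequenced.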
Consider B1, for which the binding signal is 0.299 R (bound/input frequency ratio).
For the molecule B2, the binding signal is 0.443 R (bound/input frequency ratio).
On to B3, for which the binding signal was 1.12 R (bound/input frequency ratio).
To B4 belongs 0.479 R (bound/input frequency ratio).
As for B5, the binding signal was 0.827 R (bound/input frequency ratio).
For B6, the binding signal was 1.41 R (bound/input frequency ratio).
Turning to B7, the binding signal is 0.238 R (bound/input frequency ratio).
Consider B8, for which the binding signal is 6.11 R (bound/input frequency ratio).
For B9, the binding signal was 7.91 R (bound/input frequency ratio).
Regarding B10, the binding signal is 7.06 R (bound/input frequency ratio).
Take B11: the binding signal was 5.06 R (bound/input frequency ratio).
With B12 the figure was 5.32 R (bound/input frequency ratio).
Consider B13, for which the binding signal is 6.3 R (bound/input frequency ratio).
